# Reference: PubChem BioAssay AID485344 (National Center for Advancing Translational Sciences (NCATS), 2010)
# Where “and” joins values, the source holds several entries; their conditions need not be identical. Identical values can stand only once. The campaign covered roughly 340,000 compounds. About 6,900 (2%) were called active. No stated cut-off is given here; in the data, active means inhibition above about 30%; inactive means below that, where a call was filed. The full list was thinned out, with actives kept by preference. A structure can be active in one record and inactive in another.
# Biological target: D(2) dopamine receptor (Homo sapiens) (UniProt P14416)
# Experiment: HTS Assay for Allosteric Antagonists of the Human D2 Dopamine Receptor: Primary Screen for Antagonists; further: 0% is about no effect
# Conditions: HEK293 TREx D2 cells, calcium flux, dopamine EC80; at 10 µM; stronger effect = higher value
# Method in brief: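 Tetracycline-induced HEK293 TREx cells expressing D2 receptor forced-coupled to calcium signalling, loaded with no-wash calcium dye. Compounds added and calcium flux read 180 s, then dopamine added at EC80 and read a further 180 s.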
# Sequence of D(2) dopamine receptor (Homo sapiens) (P14416 whole entry, looked up): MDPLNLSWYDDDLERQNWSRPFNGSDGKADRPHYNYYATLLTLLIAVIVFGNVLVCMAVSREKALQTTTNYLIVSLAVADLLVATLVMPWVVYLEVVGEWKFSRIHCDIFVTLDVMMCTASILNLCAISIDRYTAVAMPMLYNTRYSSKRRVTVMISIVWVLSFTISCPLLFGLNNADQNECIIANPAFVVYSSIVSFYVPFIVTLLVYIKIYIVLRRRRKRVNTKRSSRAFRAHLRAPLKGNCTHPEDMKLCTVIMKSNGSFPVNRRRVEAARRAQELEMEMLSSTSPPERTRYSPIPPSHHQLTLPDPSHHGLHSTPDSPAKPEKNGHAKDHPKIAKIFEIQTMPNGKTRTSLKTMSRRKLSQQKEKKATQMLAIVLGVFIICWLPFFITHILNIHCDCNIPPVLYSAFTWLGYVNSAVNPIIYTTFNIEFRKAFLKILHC
row,Structure (SMILES),inhibition
1,COC(=O)[C@H]1[C@H]2C[C@H]3c4[nH]c5ccccc5c4CCN3C[C@@H]2CC[C@@H]1O,-5.26% (inactive) and 43.4% (active)
2,Nc1ccc(C(=O)N2CCN(S(=O)(=O)c3ccc(Cl)cc3)CC2)cc1[N+](=O)[O-],1.49% (inactive)
3,Fc1cccc(Cl)c1CSc1ccc(-c2ccco2)nn1,-10.9% (inactive)
4,CCOc1ccc(S(=O)(=O)N2CCC(C(=O)NCC(=O)Nc3cccc(Cl)c3C)CC2)cc1,0.735% (inactive)
5,O=C(CN1CCN(S(=O)(=O)c2ccc(Cl)s2)CC1)N1CCCCC1,-11.9% (inactive)
6,Cc1ccn2c(=O)nc(SCC(=O)NCc3ccc(F)cc3)nc2c1,17.8% (inactive)
7,CC(C)CCN1CCN=C1N(C)C,8.98% (inactive)
8,CSc1ccccc1NC(=O)COC(=O)CCCOc1ccc(C)cc1,5.07% (inactive)
9,CCC(C)N(C(=O)CSc1ncnc2c1cnn2-c1ccccc1)C1CCS(=O)(=O)C1 (stereo not drawn),1.86% (inactive)
10,COc1ccc(-c2nc3ccccc3c(=O)n2CCc2ccc(O)cc2)cc1,-13.4% (inactive)
11,O=C(Nc1ncc([N+](=O)[O-])s1)C1COc2ccccc2O1 (stereo not drawn),5.74% (inactive)
12,OC(COCc1ccco1)CN1CCN(c2ccccc2)CC1 (stereo not drawn),74.4% (active)
13,O=C(OCC(=O)N1CCN(C(=O)c2ccco2)CC1)c1ccc(Cl)c(Cl)c1,20.1% (inactive)
14,Cc1ccc(S(=O)(=O)NCCC(=O)NCc2ccc(Cl)cc2)cc1C,-19% (inactive)
15,COc1ccccc1CNC(=O)C1CCN(c2nc3ccccc3o2)CC1,9.79% (inactive)
16,C#CCOCCOCCOCCNc1nc(N2CCN(C(=O)CCCCCCCCCCNC(=O)[C@H](CCCCN)n3cc(C)nn3)CC2)nc(N2CCN(C(=O)CCCCCCCCCCNC(=O)[C@H](CO)n3cc(CCCSC)nn3)CC2)n1,-18.3% (inactive)
17,COc1ccc(S(=O)(=O)N2CCN(CC(=O)NCC3(N4CCOCC4)CCCCC3)CC2)cc1,-1.88% (inactive)
18,COc1ccc(C2CC(c3cccs3)=NN2C(=O)CSc2nnc(N)s2)cc1OC (stereo not drawn),-3.75% (inactive)
19,CC(C)N(Cc1nnc(-c2ccccc2Br)o1)C(=O)c1cc(Cl)nc2ccccc12,-0.847% (inactive)
20,CCc1nnc(NC(=O)CSc2nnc(-c3ccncc3)n2Cc2ccccc2)s1,30.7% (active)

row,Structure (SMILES),inhibition
1,O=C(CSc1nc2ccccc2c(=O)n1CCCO)NC1CC1,-4.48% (inactive)
2,Cc1c(C(=O)Nc2ccccn2)oc2ccc(Br)cc12,-19.8% (inactive)
3,COc1ccc(CCNC(=O)COC(=O)Cc2cccc(F)c2)cc1,6.51% (inactive)
4,C=CCc1ccc(OCC(O)CN2CCN(Cc3ccccc3)CC2)c(OC)c1 (stereo not drawn),0.147% (inactive)
5,CCOC(=O)COc1ccc(Cl)cc1C1NC(=O)NC(C)=C1C(C)=O (stereo not drawn),30.8% (active)
6,Cc1ccc(NC(=S)N(Cc2ccco2)C(C)c2cccs2)cc1 (stereo not drawn),-6.52% (inactive)
7,N#CC1(NC(=O)COC(=O)Cc2n[nH]c(=O)c3ccccc23)CCCCC1,-5.98% (inactive)
8,CC(C)(C)C(=O)COC(=O)c1cc(S(=O)(=O)N2CCCCC2)ccc1N1CCOCC1,1.2% (inactive)
9,Cc1ccc2[nH]c3c(c2c1)CN(C(=O)CN1CCN(c2ccccc2)CC1)CC3,4.69% (inactive)
10,Cc1ccc(S(=O)(=O)NCCC(=O)NNC(=O)C2COc3ccccc3O2)cc1 (stereo not drawn),-0.636% (inactive)
11,CCOc1ccccc1C(=O)NC1CC2CCCC(C1)N2Cc1ccccc1 (stereo not drawn),92.5% (active)
12,Oc1ccc(CN2CCN(c3ncccn3)CC2)cc1,84.3% (active)
13,O=C(Nc1ccon1)c1cccc(Cl)c1,18.9% (inactive)
14,CC(=O)Nc1cccc(/C(C)=N/NC(=O)c2c(-c3ccccc3Cl)noc2C)c1,-13% (inactive)
15,CC1(C)OC(=O)N2CCc3ccccc3C21C (stereo not drawn),40.5% (active)
16,CN(C)CCOC(=O)C(c1ccccc1)C1(O)CCCC1 (stereo not drawn),58.6% (active)
17,Cc1cc(OCCN2CCCC2)cc(C(C)C)c1,46.1% (active)
18,O=C1CN(C(=O)CN2C(=O)NC3(CCCCC3)C2=O)c2ccccc2N1,3.68% (inactive)
19,COc1ccccc1CNS(=O)(=O)c1cc(C(=O)NCc2ccccn2)c(Cl)cc1Cl,-2.76% (inactive)
20,COc1ccc(Cn2nnc3c(=O)[nH]c(C4CCN(C(=O)c5ccccc5Cl)CC4)nc32)cc1,5.81% (inactive)

row,Structure (SMILES),inhibition
1,O=C(NC(=O)c1ccccc1)NC(=O)c1ccccc1,27% (inactive)
2,CCC(C)N(C(=O)CSc1nnnn1-c1ccccc1OC)C1CCS(=O)(=O)C1 (stereo not drawn),-18.8% (inactive)
3,CCN1CCCC1CNC(=O)c1cc2c(=O)n(C)c3ccccc3c2n1C (stereo not drawn),-1.94% (inactive)
4,Cc1ccc([C@@H]2CC=C(C(=O)O)[C@H](c3cccc(Cl)c3)N2S(=O)(=O)c2ccc(C)cc2)cc1,10.4% (inactive)
5,COC(=O)[C@]1(C)CCC[C@@]2(C)C3CC[C@]4(OC(C)=O)C[C@@]3(CCC21)CC4=NO (stereo partly drawn),2.69% (inactive)
6,COc1ccc(OC)c(CN2CCN(C(=O)CNC(=O)c3cc(C)cc(C)c3)CC2)c1,-4.53% (inactive)
7,C=CCC(NC(=O)Cc1ccccc1)C(=O)NCCC (stereo not drawn),1.08% (inactive)
8,CC(C)CNC(=O)c1cc(-c2ccc(Br)cc2)on1,-7.31% (inactive)
9,O=C(Nc1ccc(-n2cccn2)cc1)C1CCN(Cc2ccsc2)CC1,0.479% (inactive)
10,COc1ccc([C@H]2CC(=O)C=C(c3ccc(OC(F)(F)F)cc3)C2)cc1OC,10.4% (inactive)
11,CC(=O)c1c(C)c[nH]c1C,31.1% (active)
12,O=C(COc1coc(CN2CCN(c3ccccc3)CC2)cc1=O)Nc1ccccc1F,16.7% (inactive)
13,CCCc1[nH]nc2c1C(c1ccc(OC)c(Cn3nc(C)c(Br)c3C)c1)C(C#N)=C(N)O2 (stereo not drawn),-23.9% (inactive)
14,CCCCn1c(N)c(N(CCC(C)C)C(=O)c2ccc(COc3ccccc3)o2)c(=O)[nH]c1=O,-9.11% (inactive)
15,COCCn1c(C)cc(C(=O)CSc2nnc(C3CC3)n2C2CC2)c1C,-24.6% (inactive)
16,O=C(NC1CCN(Cc2ccccc2)CC1)c1cc(Br)c(Br)[nH]1,78.3% (active)
17,Cc1ccc(NC(=S)N(CCN(C)C)Cc2cccs2)cc1C,12.4% (inactive)
18,COc1ccc(CC2(CO)CCN(Cc3cnn(C)c3)CC2)cc1,-4.17% (inactive)
